Only some compounds are listed: those with a hit (about 7.6% of all), similar ones and a draw of the others.
KB-3-1 tox = qHTS assay for MDR1-selective chemotherapeutics: Primary screen using the parental adenocarcinoma cell KB-3-1. KB-3-1 viability, CellTiter-Glo ATP luminescence, 72 h. Potency, µM (series often up to 46.1 µM), most hits filed as cytotoxic. 1.4% of 400,000 active; note: potency is the fitted concentration of half-maximal effect; % is set by controls: 0 for no effect and ±100 for the full control effect; nearly all actives have a fitted effect of over 60% in size
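KB-3-1 parental drug-naive adenocarcinoma cells in DMEM/10% FBS, incubated 72 h at 37 C with pin-transferred compounds across a concentration series. Viability by CellTiter-Glo luminescence; concentration-response curves fitted after normalization.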
MCF10A rerep = A quantitative high throughput screen for small molecules that induce DNA re-replication in MCF 10a normal breast cells; AID 624296, 2012; MCF 10A DNA re-replication, Hoechst nuclear intensity, 48 h; Potency, µM (series often up to 46.1 µM), for inactives: top-dose activity, positive = re-replication, hits mostly activators; 2.9% of 350,000 active; note: potency is the fitted concentration of half-maximal effect; % of control where 0% means no effect; nearly all actives have a fitted effect of over 50% in size
KCNH2 WT inh = qHTS for Inhibitors of KCHN2 3.1: Wildtype qHTS | Voltage-gated inwardly rectifying potassium channel KCNH2 (Homo sapiens), Q12809 | U2OS, BacMam KCNH2, thallium flux FluxOr; stronger effect = lower value | activity change, % at 1.84 µM | 0.37% of 340,000 active | AID 720551, 2013;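 active = maximum activity change below -70%; inconclusive = maximum activity change between -70% and -50%; inactive = maximum activity change above -50%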; note: % is set by controls: 0 for no effect and ±100 for the full control effect
Target sequence (Q12809 whole entry, looked up): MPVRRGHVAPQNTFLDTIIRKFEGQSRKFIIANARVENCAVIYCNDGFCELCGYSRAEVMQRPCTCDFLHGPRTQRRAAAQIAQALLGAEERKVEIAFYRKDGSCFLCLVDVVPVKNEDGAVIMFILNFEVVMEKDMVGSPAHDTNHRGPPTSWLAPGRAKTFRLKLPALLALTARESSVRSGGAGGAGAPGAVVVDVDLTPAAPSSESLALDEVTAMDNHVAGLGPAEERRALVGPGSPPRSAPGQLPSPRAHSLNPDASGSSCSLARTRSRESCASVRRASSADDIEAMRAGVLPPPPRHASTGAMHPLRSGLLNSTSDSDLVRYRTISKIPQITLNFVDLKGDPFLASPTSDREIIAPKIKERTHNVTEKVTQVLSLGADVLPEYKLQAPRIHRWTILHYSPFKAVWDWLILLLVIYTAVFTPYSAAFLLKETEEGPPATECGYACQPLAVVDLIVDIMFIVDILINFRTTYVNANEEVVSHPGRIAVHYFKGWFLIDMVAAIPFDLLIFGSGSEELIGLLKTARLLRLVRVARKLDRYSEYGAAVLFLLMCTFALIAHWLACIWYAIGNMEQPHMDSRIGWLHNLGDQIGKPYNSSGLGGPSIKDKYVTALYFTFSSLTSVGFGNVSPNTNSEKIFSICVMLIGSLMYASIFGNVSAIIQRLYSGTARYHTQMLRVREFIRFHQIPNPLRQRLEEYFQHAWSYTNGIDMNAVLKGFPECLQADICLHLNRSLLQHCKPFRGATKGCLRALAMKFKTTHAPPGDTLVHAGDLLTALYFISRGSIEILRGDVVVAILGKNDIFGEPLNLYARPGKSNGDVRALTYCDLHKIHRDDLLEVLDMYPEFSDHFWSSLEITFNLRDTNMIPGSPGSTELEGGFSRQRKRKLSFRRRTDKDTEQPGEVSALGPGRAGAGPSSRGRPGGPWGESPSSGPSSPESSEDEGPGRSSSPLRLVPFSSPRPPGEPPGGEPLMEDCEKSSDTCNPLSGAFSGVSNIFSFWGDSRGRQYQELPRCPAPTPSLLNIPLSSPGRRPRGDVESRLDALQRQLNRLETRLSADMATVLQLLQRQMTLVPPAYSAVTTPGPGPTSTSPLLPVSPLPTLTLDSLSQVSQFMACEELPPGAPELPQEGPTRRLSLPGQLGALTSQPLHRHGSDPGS
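U2OS cells transduced with wild-type KCNH2 virus are loaded with FluxOr dye for 45 min, and thallium flux is measured in kinetic reads before and after stimulation buffer. Rate constants are normalized to DMSO controls.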
KB-V1 cytotox = qHTS assay for MDR1-selective chemotherapeutics: Primary screen using the drug-selected MDR subline cells KB-V1; 3.4% of 400,000 active; Potency, µM (top dose mostly 46.1 µM), most hits filed as cytotoxic; KB-V1 MDR cells viability, CellTiter-Glo, 72 h; note: potency is the fitted concentration of half-maximal effect; % is set by controls: 0 for no effect and ±100 for the full control effect; nearly all actives have a fitted effect of over 60% in size
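KB-V1 MDR subline cells in DMEM (phenol-red free, 10% FBS) exposed to compounds in qHTS concentration series for 72 h at 37 degrees C. Viability read by CellTiter-Glo luminescence; concentration-effect curves fitted after normalization and correction.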
KCNH2 3.1 block = qHTS for Inhibitors of KCHN2 3.1: Mutant qHTS; Potassium voltage-gated channel subfamily H member 2, brain isoform KCNH2 3.1 (human); U2OS KCNH2 3.1, thallium flux FluxOr; stronger effect = lower value; activity change, % (tested at about 1.8 µM); 0.95% of 340,000 active; AID 720553, 2013;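 active = maximum activity change below -70%; inconclusive = maximum activity change from -70% to -50%; inactive = maximum activity change above -50%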;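 note: thallium influx rate constant from kinetic fluorescence after stimulation buffer; % is set by controls: 0 for no effect and ±100 for the full control effect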
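Normalized rate constant (relative to positive and negative DMSO controls) derived from a 2 min kinetic fluorescence read after stimulation; U2OS cells expressing the 3.1 isoform via virus at 1.77 x 10^8 /mL.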
SW480 rereplic = A quantitative high throughput screen for small molecules that induce DNA re-replication in SW480 colon adenocarcinoma cells | Potency, µM (top dose mostly 46.1 µM), inactives show at the top dose re-replication activation, usual class: activators | SW480 DNA re-replication, Hoechst DNA content imaging, 48 h | AID 624297, 2012 | 1.8% of 340,000 active; note: potency is the fitted concentration of half-maximal effect; % of control where 0% means no effect; nearly all actives have a fitted effect of over 55% in size
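Quantitative HTS format with DMSO vehicle controls; 48 hr drug incubation at 37 C, then 40 min Hoechst staining and scanning imager measurement at 405 nm excitation.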
An asterisk follows results filed as active; i = inactive; ? = inconclusive; nt = no result given; [ ] = remark or other dose. Unless noted, calls come from the whole dose curve; as a rule, active = well fitted curve in the direction sought with a large enough effect; inconclusive = small, poorly fitted or top-dose-only effect, or another doubt; inactive = no such curve, though single readings can be large; an effect the other way counts as inactive or inconclusive.

SMILES | KB-3-1 tox | MCF10A rerep | KCNH2 WT inh | KB-V1 cytotox | KCNH2 3.1 block | SW480 rereplic
COC(=O)C(C)N(C(=O)c1ccc(C(=O)c2ccccc2)cc1)c1c(C)cccc1C (centres undefined) | i | -14% | -1 | i | 2 | ?
COc1ccc(CNC(=O)c2ccc3ccccc3n2)cc1OC | ? | 8% | 0 | 7.3µM* | -4 | -10%
Cc1cc(C)cc(-n2ccnc2SCC(=O)Nc2ccc(C)c(Cl)c2)c1 | i | nt | nt | i | nt | nt
CCOC(=O)c1ccccc1NC(=O)Cn1cnc2c(cnn2-c2ccccc2)c1=O | i | -12% | 5 | i | -10 | -2%
COc1ccc(CN2CCN(Cc3cc4ccccc4o3)CC2CCO)c(F)c1 (centres undefined) | i | ? | 34 | i | -43 | 0%
O=[N+]([O-])c1cccc(-c2c[n+]3c(n2-c2ccccc2)SCC3)c1 | i | -1% | 11 | i | -18 | -1%
COCCN(C(=O)/C=C/c1ccccc1)c1nnc(-c2cccnc2)s1 | i | -5% | -2 | i | -27 | -11%
Cc1cccc(OCCn2nnc3ccccc32)c1C | i | ? | -6 | i | 17 | -1%
Cc1ccc2c(c1)C(=O)CC1(CCCC1)O2 | i | -18% | 2 | i | -3 | -13%
CCOC(=O)C1(CCOc2ccccc2)CCN(C(=O)c2ccc(-n3cccn3)cc2)CC1 | i | 17% | ? | ? | -87* | -1%
COc1ccc(C(=O)c2oc3nc(C)cc(C)c3c2N)cc1 | i | 15% | 5 | ? | -1 | 16%
COc1ccc(NC(=O)c2cc(S(=O)(=O)N3CCOCC3)ccc2N2CCOCC2)cc1 | nt | 10% | -8 | nt | 10 | 14%
CCOC(=O)c1[nH]c(C)c(C(=O)OC(C)C(=O)Nc2ncc(Cl)cc2Cl)c1C (centres undefined) | ? | ? | -8 | 13µM* | 5 | -1%[9.22 µM]
Cc1cccc(CN2CCc3c(OCC(=O)NCc4ccco4)cccc3C2=O)c1 | i | 4% | -6 | 15µM* | 5 | 8%
COc1ccc(CCc2cc(OC)cc(=O)o2)cc1 | i | -1% | 1 | i | -14 | -5%
CCOC(=O)C1CCCN(C(=O)c2cc3c(C)nc4ccccc4c3o2)C1 (centres undefined) | i | 20% | 6 | 13µM* | 4 | -1%
CCCCCC(=O)N[C@@H](c1ccccc1)[C@@H](O)C(=O)O[C@H]1C[C@@]2(O)[C@@H](OC(=O)c3ccccc3)C3[C@](C)(C(=O)[C@H](OC(C)=O)C(=C1C)C2(C)C)[C@@H](O)C[C@H]1OC[C@@]31OC(C)=O (some centres undefined) | 0.21µM* | ? | 4 | ? | -2 | 0.18µM*
COc1cccc(-c2ccc3ncnc(NCc4cc(C)cs4)c3c2)c1 | ? | 38% | nt | i | nt | -3%
CCOC(=O)C1=C(C)N(C[C@@H]2CC[C@@H](Cc3ccc4cc(OC)ccc4c3)O2)C(=O)NC1c1ccc(OC)cc1 (some centres undefined) | i | 4.1µM* | -5 | ? | 19 | ?
CNc1cncc(-c2cccc(OC)c2F)n1 | i | nt | nt | i | nt | nt
Cc1ccc(S(=O)(=O)N2CCN(C(=O)CSC(=S)N3CCCC3)CC2)c(C)c1 | i | 0% | 1 | ? | -8 | 0%
CCCCNC(=S)NCc1ccc2[nH]c3c(c2c1)CCCC3 | i | 4% | 8 | 21µM* | 14 | -16%
CC(=NNC(=S)Nc1ccccc1)c1ccccn1 | ? | nt | 51 | ? | -7 | nt
Cc1nn(Cc2c(Cl)cccc2Cl)c(C)c1N | i | -1% | -14 | i | -3 | -13%
COc1ccc(/C=N/Nc2nc(NCc3ccco3)nc(Nc3ccc(OC)cc3)n2)cc1 | i | 8% | -4 | i | -93* | 1%
SMILES | KB-3-1 tox | MCF10A rerep | KCNH2 WT inh | KB-V1 cytotox | KCNH2 3.1 block | SW480 rereplic
CCOC(=O)Cc1nnc(NC(=O)CSc2nnc3c4ccccc4n(C)c3n2)s1 | i | ? | -3 | i | -1 | 0.73µM*
O=c1cc(O)c2c(=O)n(-c3ccccc3)c3c(c2o1)CCCCCC3 | i | ? | -12 | 5.2µM* | 8 | 2%
CCC(=O)c1ccc(OCC(=O)OCC(=O)c2cc(C)n(C)c2C)cc1 | i | -3% | 9 | ? | 3 | -2%
CC(C)C(NC(=O)CSCc1ccc([N+](=O)[O-])cc1)C(C)C | i | ? | -1 | 18µM* | -22 | -1%
Cc1ccc(C2=CC(c3ccccc3C)n3c(nc4ccccc43)N2)cc1 (centres undefined) | i | nt | nt | i | nt | nt
CCN(CC)S(=O)(=O)c1ccc(OC)c(NC(=O)c2cc3c(=O)n4ccccc4nc3s2)c1 | i | 16µM* | 8 | i | 11 | 6%
CCCc1cc(-n2ccnc2C)n2c(nc3ccccc32)c1C#N | i | 20% | 14 | i | -2 | ?
Nc1nc(NCc2ccco2)nc(Nc2ccccc2)c1[N+](=O)[O-] | i | -1% | -3 | ? | 2 | -9%
O=C(OCc1csc(-c2ccccc2)n1)c1ccc(O)cc1 | i | ? | -12 | i | -80* | -3%
CCN(CC)CCn1c(=N)n(CC(O)COc2ccccc2)c2ccccc21 (centres undefined) | i | 22% | 47 | i | -9 | 21µM*
CCN1C(=O)[C@@H]2[C@@H](c3ccc(-c4ccc5c(c4)OCO5)c(OC)c3)N3CCC[C@@]3(C(=O)OC)[C@@H]2C1=O | i | 4% | 7 | i | 1 | 1%
CCOc1ccc(NC(=O)CN(c2ccc(CC)cc2)S(=O)(=O)c2c(C)noc2C)cc1 | i | nt | nt | i | nt | nt
COc1ccc(C(=O)NCCS(=O)(=O)NCc2ccc(F)cc2)cc1 | i | 18% | -4 | i | -24 | 3.7µM*
C=CCn1c(=O)[nH]c2cc(C(=O)N3CCN(c4cccc(Cl)c4)CC3)ccc2c1=O | ? | 17% | -3 | 12µM* | 2 | 11%
Cc1cccc(NC(=S)NC(=O)c2ccco2)n1 | i | 1% | -1 | i | -3 | -6%
Cn1nc(C(C)(C)C)cc1C(=O)NCc1ccc(N2CCCC2=O)cc1 | 0.65µM* | 1% | 31 | 0.58µM* | 6 | 13%
Cc1ccc(C(=O)c2oc3nc(C)cc(C)c3c2N)cc1 | i | 9.2µM* | 13 | ? | -2 | ?
O=c1[nH]c(SCc2cccc(Cl)c2)nc2ccccc12 | i | ? | -2 | i | -13 | -29%
NC(N)=NS(=O)(=O)c1ccc(N/C=C/C(=O)c2ccc(Cl)c(Cl)c2)cc1 | i | ? | 5 | i | -11 | 15µM*

Bioassay records (PubChem)
